The whole screen tested about 370,000 compounds, of which about 5,400 (1.5%) were called active. What follows is part of a selection rich in actives, with near analogues and random picks from the rest. Values without a mark were called inactive.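 Rule for the calls: active = activation above the mean of all tested compounds plus 3 SD (cut at about 5.5% in these data); inactive = the rest.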

This assay relates to DAF-12 nuclear receptor (Haemonchus contortus). The assay can be described thus: H. contortus DAF-12 nuclear receptor activators, primary screen, cell-based, luminescence, HEK293, lit1-tk-luc reporter (AID 652067).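 Note: 100% = response to 3 µM Δ7-dafachronic acid high control.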 The following applies: HEK293 hcDAF-12 lit1-tk-luc reporter, at 6.8 µM, hits give high values, 0% DMSO, 100% Δ7-dafachronic acid.
As for `CCCCC(=O)N[C@@H]1CC[C@@]23CCCN2C(=O)CCC[C@H]3[C@H]1C`, the activation is 0.2%.

For the compound `O=C(N/N=C/c1ccc(OCC2COCCO2)cc1)c1ccc(Br)cc1` (configuration not stated), the activation was -1.26%.

For the compound `CC(C)(C)C(c1nc2ccccc2[nH]1)n1c(Cc2csc3ccccc23)nc2ccccc21` (configuration not stated), the activation was 6.12% (active).

`COc1cc(/C=C/C(=O)n2cnc3ccccc32)cc(OC)c1OC`: the activation was 0.33%.

For `CCOC(=O)/C=C/c1ccccc1O`, the activation was -0.51%.

As to `COc1ccccc1OCc1nc2ccccc2s1`, the activation is 17.9% (active).

For `CCOC(=O)CNc1nc2ccccc2n2c(C)nnc12`, the activation is -0.04%.

On to `Cc1ccc(C(=O)C2CCN(CC(=O)NCCC(C)C)CC2)cc1`, for which the activation was -1.66%.

As for `CC(OC(=O)CNC(=O)c1ccco1)C(=O)Nc1ccc(Cl)cn1` (configuration not stated), the activation was -2.11%.

Take `O=C(NNC(=O)c1cc(S(=O)(=O)N2CCCCC2)ccc1Cl)c1ccccc1O`: the activation is 1.49%.

As to `CN(CC(=O)Nc1ccc(Cl)cc1)C(=O)CNC(=O)c1ccc2ccccc2c1`, the activation was 6.25% (active).

Take `COC(=O)c1cc2c(c3c4ccccc4n(S(=O)(=O)c4cccc(C)c4)c13)C(=O)N(Cc1ccccc1)C2`: the activation is 1.43%.

Regarding `CN1[C@H](Cc2ccccc2)COc2cccc(N3CCSCC3)c2S1(=O)=O`, the activation is 3.54%.

In the case of `COc1cccc(C2c3[nH]c4ccccc4c3CCN2Cc2cccc(C)n2)c1` (configuration not stated), the activation is 3.77%.

With `COc1ccccc1C1=Nc2cccc3cccc(c23)N1`, the activation is -1.59%.

For the compound `CC[C@H](NC(=O)[C@H](Cc1ccccc1)NC(=O)[C@H]1O[C@@H](n2cnc3c(=O)[nH]c(N)nc32)[C@H](O)[C@@H]1O)c1ccccc1`, the activation is -0.3%.

For the compound `COc1ccc(S(=O)(=O)Nc2ccc3c(c2)C(=O)N([C@H](C)CO)C[C@H](C)[C@@H](CN(C)C)OCCCC[C@H](C)O3)cc1`, the activation was -1.41%.

Turning to `C[C@@H]1COc2cccc(N3CCCC3)c2S(=O)(=O)N1C`, the activation is -0.39%.

For the compound `Cc1nc(N2CCCCC2)sc1C=O`, the activation is -0.55%.

On to `CC1CCCCN1CCCNC(=O)Cn1ncc2c([nH]c3ccccc32)c1=O` (configuration not stated), for which the activation was 0.15%.

`COC1=C[C@H](C(=O)NCCNC(C)=O)[C@H](C)[C@@H](c2ccccc2)CC1=O`: the activation is -2.16%.

Take `COC(=O)C1=C(C)N(Cc2cccc(C(F)(F)F)c2)C(=NCc2ccccc2)NC1c1ccc(Cl)cc1` (configuration not stated): the activation was -0.23%.

For the origin of these results see PubChem BioAssay AID652067 (The Scripps Research Institute Molecular Screening Center, 2013).
